The other results are listed elsewhere or left out. The source made the active and inactive calls.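 How the source made its calls: active means inhibition at 10 µM of 30% or more; inconclusive means no clear call, values can overlap the other calls; inactive means inhibition at 10 µM under 30%.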
These molecules were tested against DNA polymerase beta (Homo sapiens) (UniProt P06746) (assay: Inhibitors of DNA Polymerase Beta: Hit Validation in Radiolabeled Extension Assay). Details: radiolabeled primer extension gel assay, phosphorimager; at 10 µM; active compounds read high.
Description: The base excision repair system in human cells is a target for therapeutic modulation of the response to irradiation treatment and DNA-damaging drugs. A key enzyme in this system is the bi-functional DNA polymerase known as DNA polymerase Beta (Pol Beta). […] Using an integrated approach involving discovery of small molecule probes for Pol Beta via HTS and medchem optimization in collaboration with the NIH Chemical Genomics Center, validation by crystallography and kinetics along with cell-based validation experiments, we will test the hypothesis that base excision repair can be strategically modulated in human cells by targeting Pol Beta. Thus, we anticipate the Pol Beta-specific probes emerging from this research will serve as starting points in the development of clinical agents for use in downregulation of DNA base excision repair during therapeutic interventions against cancer. This assay is an orthogonal follow-up assay that looks at radiolabeled primer extension and was carried out by the assay provider. NIH Chemical Genomics Center [NCGC] NIH Molecular Libraries Probe Centers Network [MLPCN] […]
A primer oligonucleotide is 5'-32P end-labeled using T4 polynucleotide kinase and 32P-[ATP]. […] Percent extension of substrate to product is measured using standard, quantitative phosphoimager analysis.

SMILES | inhibition
O=C(Nc1ccc(S(=O)(=O)Nc2nccs2)cc1)c1cc(-c2ccncc2)nc2ccccc12 | 96.4% (active)

From PubChem BioAssay AID540325 (National Center for Advancing Translational Sciences (NCATS), 2011)
